Measurements published in the supplement of paper PMC10849652.
Of roughly 8,800 targets only a part is listed; those with a hit were picked by preference. About 0.5% of all pairs of compound and target were hits. Values without a mark were called inactive.

Compound: C#Cc1cccc(Nc2ncnc3cc(OCCOC)c(OCCOC)cc23)c1 [erlotinib]
Assay: log2 fold change, soluble protein after heating vs DMSO (PISA); higher = thermal stabilisation; K562 lysate, 10 uM; active = over 0.2 and 3.5 SD of the protein, either way, in both replicates (recomputed)
Method in brief: (§1)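 To prepare the extract, K562 pellets were dounce-homogenised in PBS pH 7.4 with 1 mM MgCl2, giving crude material at 1 mg/mL protein. This was treated with 10 μM compound for 30 min, then heated in aliquots for 3 min over 48°C-58°C before pooling and addition of NP-40 to 0.5% at 4°C. Centrifugation at 21,000xg for 90 min left soluble protein in the supernatant, which TMTpro 16plex LC-MS/MS quantified with equalised channel sums. Results are log-two fold changes in thermal stability compared with solvent controls, from duplicates.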

Sequence of UniProt Q8NI36 (Q8NI36 whole entry, looked up): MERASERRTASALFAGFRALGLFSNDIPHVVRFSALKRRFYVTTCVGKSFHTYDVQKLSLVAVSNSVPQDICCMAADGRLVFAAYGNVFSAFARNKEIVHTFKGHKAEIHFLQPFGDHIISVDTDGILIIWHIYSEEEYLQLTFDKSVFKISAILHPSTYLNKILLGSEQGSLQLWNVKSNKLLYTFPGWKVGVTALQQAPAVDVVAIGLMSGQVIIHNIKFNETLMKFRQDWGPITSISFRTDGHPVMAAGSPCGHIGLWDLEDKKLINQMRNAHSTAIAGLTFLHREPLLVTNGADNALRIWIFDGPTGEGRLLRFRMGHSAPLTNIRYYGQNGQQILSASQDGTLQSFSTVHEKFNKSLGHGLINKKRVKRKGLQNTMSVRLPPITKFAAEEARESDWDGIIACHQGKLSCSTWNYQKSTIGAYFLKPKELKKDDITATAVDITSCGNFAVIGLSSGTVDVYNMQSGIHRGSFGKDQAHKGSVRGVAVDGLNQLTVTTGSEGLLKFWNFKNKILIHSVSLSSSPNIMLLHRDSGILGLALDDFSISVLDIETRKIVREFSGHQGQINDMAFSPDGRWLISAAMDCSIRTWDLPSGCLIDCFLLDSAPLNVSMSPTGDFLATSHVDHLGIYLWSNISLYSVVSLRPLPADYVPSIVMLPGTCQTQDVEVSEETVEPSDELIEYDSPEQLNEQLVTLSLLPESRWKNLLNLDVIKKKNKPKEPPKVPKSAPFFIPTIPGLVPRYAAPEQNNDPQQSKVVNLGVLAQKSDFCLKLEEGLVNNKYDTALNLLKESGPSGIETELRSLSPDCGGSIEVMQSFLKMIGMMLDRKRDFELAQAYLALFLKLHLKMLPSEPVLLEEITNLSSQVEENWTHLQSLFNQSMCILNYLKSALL
Sequence of UniProt Q15906 (Q15906 whole entry, looked up): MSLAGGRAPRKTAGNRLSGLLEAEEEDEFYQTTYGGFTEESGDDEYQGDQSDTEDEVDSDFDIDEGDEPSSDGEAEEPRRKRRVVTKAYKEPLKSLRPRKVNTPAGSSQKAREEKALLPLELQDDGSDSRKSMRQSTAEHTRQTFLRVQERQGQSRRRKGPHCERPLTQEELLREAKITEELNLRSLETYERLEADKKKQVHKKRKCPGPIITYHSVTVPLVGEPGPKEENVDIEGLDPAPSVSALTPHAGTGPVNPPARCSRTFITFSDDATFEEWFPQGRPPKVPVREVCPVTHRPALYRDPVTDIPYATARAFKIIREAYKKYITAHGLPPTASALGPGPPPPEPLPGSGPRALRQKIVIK
Sequence of UniProt O00258 (O00258 whole entry, looked up): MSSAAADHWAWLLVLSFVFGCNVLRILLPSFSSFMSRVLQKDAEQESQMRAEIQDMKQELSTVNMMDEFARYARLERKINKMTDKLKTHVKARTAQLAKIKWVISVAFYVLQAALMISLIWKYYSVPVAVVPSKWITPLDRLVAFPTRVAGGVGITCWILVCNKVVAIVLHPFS
Sequence of UniProt Q86UV5 (Q86UV5 whole entry, looked up): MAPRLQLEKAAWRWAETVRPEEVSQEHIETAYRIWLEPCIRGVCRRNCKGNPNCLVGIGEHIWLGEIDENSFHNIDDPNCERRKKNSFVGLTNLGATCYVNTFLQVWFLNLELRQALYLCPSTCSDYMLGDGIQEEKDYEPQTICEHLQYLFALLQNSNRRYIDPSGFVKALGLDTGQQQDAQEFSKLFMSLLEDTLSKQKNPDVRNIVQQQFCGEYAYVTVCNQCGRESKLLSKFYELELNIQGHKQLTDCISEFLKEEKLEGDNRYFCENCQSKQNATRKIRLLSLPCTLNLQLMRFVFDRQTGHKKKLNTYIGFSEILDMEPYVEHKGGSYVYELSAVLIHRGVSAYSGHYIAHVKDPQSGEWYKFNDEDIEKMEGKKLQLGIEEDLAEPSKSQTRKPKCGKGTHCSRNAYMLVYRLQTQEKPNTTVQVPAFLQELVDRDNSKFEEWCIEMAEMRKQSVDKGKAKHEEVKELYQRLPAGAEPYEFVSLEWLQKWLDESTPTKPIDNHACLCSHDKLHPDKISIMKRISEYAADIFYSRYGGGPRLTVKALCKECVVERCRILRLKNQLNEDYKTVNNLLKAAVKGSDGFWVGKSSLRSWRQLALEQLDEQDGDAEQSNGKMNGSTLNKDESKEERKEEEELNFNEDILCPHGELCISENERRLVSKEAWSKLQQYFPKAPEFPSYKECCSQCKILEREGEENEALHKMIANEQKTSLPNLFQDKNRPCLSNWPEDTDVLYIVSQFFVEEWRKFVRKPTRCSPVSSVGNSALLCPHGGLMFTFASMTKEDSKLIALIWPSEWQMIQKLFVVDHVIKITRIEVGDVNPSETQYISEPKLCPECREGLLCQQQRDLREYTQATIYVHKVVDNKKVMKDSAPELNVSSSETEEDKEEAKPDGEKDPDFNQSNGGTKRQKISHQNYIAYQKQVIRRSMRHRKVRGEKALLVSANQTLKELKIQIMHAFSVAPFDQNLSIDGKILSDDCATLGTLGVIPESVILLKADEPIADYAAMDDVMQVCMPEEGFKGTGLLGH
Sequence of UniProt Q6PHR2 (Q6PHR2 whole entry, looked up): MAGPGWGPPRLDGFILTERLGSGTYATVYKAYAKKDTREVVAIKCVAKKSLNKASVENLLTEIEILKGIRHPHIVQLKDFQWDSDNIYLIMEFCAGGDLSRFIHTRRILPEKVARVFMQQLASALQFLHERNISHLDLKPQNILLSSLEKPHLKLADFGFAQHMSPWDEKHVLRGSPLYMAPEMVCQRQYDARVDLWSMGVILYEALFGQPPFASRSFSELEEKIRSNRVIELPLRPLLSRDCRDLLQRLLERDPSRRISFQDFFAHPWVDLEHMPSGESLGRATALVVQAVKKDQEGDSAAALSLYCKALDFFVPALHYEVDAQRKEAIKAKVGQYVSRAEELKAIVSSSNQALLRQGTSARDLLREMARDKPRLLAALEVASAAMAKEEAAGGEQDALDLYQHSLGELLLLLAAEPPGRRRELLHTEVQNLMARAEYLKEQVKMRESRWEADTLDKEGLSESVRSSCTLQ
Sequence of UniProt Q9Y5T5 (Q9Y5T5 whole entry, looked up): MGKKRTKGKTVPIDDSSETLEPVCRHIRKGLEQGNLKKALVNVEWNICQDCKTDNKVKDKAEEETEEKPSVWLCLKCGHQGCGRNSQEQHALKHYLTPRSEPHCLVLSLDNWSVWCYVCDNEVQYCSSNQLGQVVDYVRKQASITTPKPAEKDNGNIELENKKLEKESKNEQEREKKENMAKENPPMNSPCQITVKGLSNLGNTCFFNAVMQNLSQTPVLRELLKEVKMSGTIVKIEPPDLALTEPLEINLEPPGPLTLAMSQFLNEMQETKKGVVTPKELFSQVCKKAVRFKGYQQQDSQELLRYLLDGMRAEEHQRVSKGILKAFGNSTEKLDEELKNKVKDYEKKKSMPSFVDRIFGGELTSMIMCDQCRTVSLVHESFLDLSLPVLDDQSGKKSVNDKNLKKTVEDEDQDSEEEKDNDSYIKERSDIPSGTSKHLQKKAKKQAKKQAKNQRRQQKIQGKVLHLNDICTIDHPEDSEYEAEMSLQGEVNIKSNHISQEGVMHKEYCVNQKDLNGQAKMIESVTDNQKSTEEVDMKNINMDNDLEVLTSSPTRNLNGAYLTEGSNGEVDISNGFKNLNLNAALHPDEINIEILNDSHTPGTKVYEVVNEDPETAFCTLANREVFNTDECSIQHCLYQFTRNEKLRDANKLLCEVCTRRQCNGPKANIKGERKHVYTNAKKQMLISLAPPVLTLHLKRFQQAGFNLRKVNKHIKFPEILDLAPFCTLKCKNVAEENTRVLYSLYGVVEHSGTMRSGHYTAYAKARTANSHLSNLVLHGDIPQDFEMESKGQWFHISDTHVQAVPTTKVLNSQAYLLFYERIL
Sequence of UniProt Q9UPT9 (Q9UPT9 whole entry, looked up): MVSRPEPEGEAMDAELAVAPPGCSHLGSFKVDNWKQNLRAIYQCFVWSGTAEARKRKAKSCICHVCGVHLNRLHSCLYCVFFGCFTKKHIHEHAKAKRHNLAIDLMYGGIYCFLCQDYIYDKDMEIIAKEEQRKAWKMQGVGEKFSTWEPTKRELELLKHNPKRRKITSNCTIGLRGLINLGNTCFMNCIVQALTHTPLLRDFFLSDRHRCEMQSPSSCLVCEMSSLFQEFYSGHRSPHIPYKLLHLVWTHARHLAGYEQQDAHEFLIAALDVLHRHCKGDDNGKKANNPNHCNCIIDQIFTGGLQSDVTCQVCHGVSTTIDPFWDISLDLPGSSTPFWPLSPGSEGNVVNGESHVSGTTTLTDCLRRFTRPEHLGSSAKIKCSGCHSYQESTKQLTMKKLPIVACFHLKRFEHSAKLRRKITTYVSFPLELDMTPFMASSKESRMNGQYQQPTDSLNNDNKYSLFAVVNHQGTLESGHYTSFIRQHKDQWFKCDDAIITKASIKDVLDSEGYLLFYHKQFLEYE
Sequence of UniProt Q9Y484 (Q9Y484 whole entry, looked up): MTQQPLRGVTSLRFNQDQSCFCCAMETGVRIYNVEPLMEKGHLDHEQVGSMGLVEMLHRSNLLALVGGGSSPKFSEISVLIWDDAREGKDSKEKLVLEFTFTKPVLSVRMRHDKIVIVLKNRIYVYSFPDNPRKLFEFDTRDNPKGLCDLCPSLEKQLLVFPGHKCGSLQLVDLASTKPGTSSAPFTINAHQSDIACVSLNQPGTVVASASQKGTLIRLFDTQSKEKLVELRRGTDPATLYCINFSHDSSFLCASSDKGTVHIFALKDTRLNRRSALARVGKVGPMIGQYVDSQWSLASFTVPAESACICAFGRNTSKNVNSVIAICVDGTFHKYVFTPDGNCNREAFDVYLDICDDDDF
Sequence of UniProt P58557 (P58557 whole entry, looked up): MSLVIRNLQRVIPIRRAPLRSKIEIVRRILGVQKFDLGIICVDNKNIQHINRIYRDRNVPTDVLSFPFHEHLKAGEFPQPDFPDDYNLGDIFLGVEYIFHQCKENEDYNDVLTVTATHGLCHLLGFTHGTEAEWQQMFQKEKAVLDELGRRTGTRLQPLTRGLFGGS

Target	log2 fold change
ZNF346 (UniProt Q9UL40)	-0.057
VASN (UniProt Q6EMK4)	-0.644 (active)
WRB (UniProt O00258)	-0.043
USP22 (UniProt Q9UPT9)	0.072
UTRN isoform 2 (UniProt P46939)	-0.222
WAC isoform 5 (UniProt Q9BTA9)	-0.01
ZBTB40 (UniProt Q9NUA8)	-0.044
WAS (UniProt P42768)	0.023
USP48 isoform 8 (UniProt Q86UV5)	0.001
ZNF281 (UniProt Q9Y2X9)	-0.191
USP48 (UniProt Q86UV5)	0.022
WDR36 (UniProt Q8NI36)	0
ZNF845 (UniProt Q96IR2)	-0.033
ZYG11A (UniProt Q6WRX3)	-0.125
VPS72 (UniProt Q15906)	0.056
ZNF318 (UniProt Q5VUA4)	0.026
WDR45 isoform 2 (UniProt Q9Y484)	-0.047
UNC13A (UniProt Q9UPW8)	0.069
YTHDC2 (UniProt Q9H6S0)	-0.008
ZKSCAN8 (UniProt Q15776)	-0.005
WIPI1 (UniProt Q5MNZ9)	-0.025
YBEY (UniProt P58557)	0.101
USP16 (UniProt Q9Y5T5)	-0.002
ULK3 isoform 4 (UniProt Q6PHR2)	0.156

Compound: C/C(=N\NC(=O)C1=CC(=CC=C1)S(=O)(=O)N2CCOCC2)/C3=C(C=CC(=C3)Cl)O
Assay: as above
Method in brief: as §1

Target	log2 fold change
UNKL (UniProt E9PDK2)	-0.088
URGCP (UniProt Q8TCY9)	-0.024
WRB (UniProt O00258)	0.208
USP22 (UniProt Q9UPT9)	0.019
ZBTB40 (UniProt Q9NUA8)	-0.019
USP48 isoform 8 (UniProt Q86UV5)	-0.059
USP48 (UniProt Q86UV5)	0.001
WDR36 (UniProt Q8NI36)	0.02
ZNF845 (UniProt Q96IR2)	-0.145
VPS72 (UniProt Q15906)	-0.036
ZNF318 (UniProt Q5VUA4)	-0.033
WDR45 isoform 2 (UniProt Q9Y484)	-0.032
YTHDC2 (UniProt Q9H6S0)	0.065
ZKSCAN8 (UniProt Q15776)	-0.418
ZDHHC17 (UniProt Q8IUH5)	0.197
YBEY (UniProt P58557)	-0.164
USP16 (UniProt Q9Y5T5)	-0.01
ULK3 isoform 4 (UniProt Q6PHR2)	0.149

Compound: C1=CC(=CC=C1C2=NC3=C(N2)C=C(C=C3)C(=O)N)OC4=CC=C(C=C4)Cl
Assay: as above
Method in brief: as §1

Target	log2 fold change
ZNF346 (UniProt Q9UL40)	-0.009
VASN (UniProt Q6EMK4)	0.071
WRB (UniProt O00258)	0.027
USP22 (UniProt Q9UPT9)	-0.025
UTRN isoform 2 (UniProt P46939)	0.247
WAC isoform 5 (UniProt Q9BTA9)	-0.156
ZBTB40 (UniProt Q9NUA8)	-0.014
WAS (UniProt P42768)	0.074
USP48 isoform 8 (UniProt Q86UV5)	-0.011
ZNF281 (UniProt Q9Y2X9)	-0.106
USP48 (UniProt Q86UV5)	-0.015
WDR36 (UniProt Q8NI36)	-0.031
ZNF845 (UniProt Q96IR2)	0.102
ZYG11A (UniProt Q6WRX3)	-0.059
VPS72 (UniProt Q15906)	0.046
ZNF318 (UniProt Q5VUA4)	-0.054
WDR45 isoform 2 (UniProt Q9Y484)	-0.024
UNC13A (UniProt Q9UPW8)	0.039
YTHDC2 (UniProt Q9H6S0)	0.012
ZKSCAN8 (UniProt Q15776)	-0.148
WIPI1 (UniProt Q5MNZ9)	-0.006
YBEY (UniProt P58557)	0.009
USP16 (UniProt Q9Y5T5)	-0.01
ULK3 isoform 4 (UniProt Q6PHR2)	-0.008

Compound: C1=CC2=C(C=CC(=C2)/C=C\3/C(=O)NC(=NCC4=CC=CS4)S3)N=C1
Assay: as above
Method in brief: as §1

Target	log2 fold change
UNKL (UniProt E9PDK2)	0.166
URGCP (UniProt Q8TCY9)	-0.075
WRB (UniProt O00258)	0.002
USP22 (UniProt Q9UPT9)	0.048
ZBTB40 (UniProt Q9NUA8)	-0.075
USP48 isoform 8 (UniProt Q86UV5)	-0.008
USP48 (UniProt Q86UV5)	-0.051
WDR36 (UniProt Q8NI36)	0.027
ZNF845 (UniProt Q96IR2)	0.02
VPS72 (UniProt Q15906)	-0.057
ZNF318 (UniProt Q5VUA4)	-0.015
WDR45 isoform 2 (UniProt Q9Y484)	-0.001
YTHDC2 (UniProt Q9H6S0)	0.027
ZKSCAN8 (UniProt Q15776)	0.004
ZDHHC17 (UniProt Q8IUH5)	0.011
YBEY (UniProt P58557)	-0.039
USP16 (UniProt Q9Y5T5)	-0.002
ULK3 isoform 4 (UniProt Q6PHR2)	-0.151
